Source: PubChem BioAssay (EPA / NIEHS)
Active and inactive are the calls of the source. The calls were made as follows: active = hit-call score of the fitted dose curve at least 0.9, where 1 is the maximum; inactive = score below 0.9.

Key:
[1] = read-out: TIMP metallopeptidase inhibitor 2 (TIMP2), TIMP2 (gene 7077); assay: BSK_KF3CT_TIMP2: BioMAP Diversity Plus: KF3CT Assay for TIMP metallopeptidase inhibitor 2 (TIMP2) Biomarker Activity (AID 2283071); settings: primary human keratinocytes with fibroblasts; actives raise or lower the signal
In short: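 Keratinocyte–fibroblast co-culture, 24 h exposure; TIMP-2 ELISA, DMSO-normalised bidirectional fit. Parallel SRB (0.1%, TCA-fixed, 560 nm) total-protein staining gauges cytotoxicity.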

[2] = read-out: Transforming growth factor beta 1 (TGFb1), TGFB1 (gene 7040); assay: BSK_KF3CT_TGFb1: BioMAP Diversity Plus: KF3CT Assay for Transforming growth factor beta 1 (TGFb1) Biomarker Activity (AID 2283072); settings: primary human keratinocytes with fibroblasts; actives raise or lower the signal
In short: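 Signal changes in either direction, relative to DMSO, define activity here. TGF-b1 is read by ELISA from a human keratinocyte-fibroblast co-culture 24 h post-dose.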

[3] = read-out: C-C motif chemokine 2 (Homo sapiens) (UniProt P13500); assay: BSK_KF3CT_MCP1: BioMAP Diversity Plus: KF3CT Assay for Monocyte Chemoattractant Protein 1 (MCP1/CCL2) Biomarker Activity (AID 2283073); settings: primary human keratinocytes with fibroblasts; actives raise or lower the signal
In short: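 Human keratinocyte plus foreskin fibroblast primary co-culture exposed to chemical for 24 h. MCP-1 levels measured by ELISA. Bidirectional curve fitting relative to DMSO negative control as baseline.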

[4] = read-out: Matrix Metallopeptidase 9 (MMP9), MMP9 (gene 4318); assay: BSK_KF3CT_MMP9: BioMAP Diversity Plus: KF3CT Assay for Matrix Metallopeptidase 9 (MMP9) Biomarker Activity (AID 2283074); settings: primary human keratinocytes with fibroblasts; actives raise or lower the signal;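 as to AC50: MMP9 protein level quantified by ELISA in the co-culture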
In short: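 Human keratinocyte and foreskin fibroblast co-culture exposed to chemicals for 24 h; MMP9 biomarker measured by ELISA, bidirectional fitting relative to DMSO; cytotoxicity tracked by SRB total protein staining in parallel cultures.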

[5] = read-out: CD40, CD40 (gene 958); assay: BSK_LPS_CD40: BioMAP Diversity Plus: LPS Assay for CD40 Biomarker Activity (AID 2283076); settings: primary human HUVEC with PBMC; actives raise or lower the signal
In short: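 Primary human umbilical vein endothelial cells co-cultured with peripheral blood mononuclear cells, LPS-stimulated, were dosed with chemical and read 24 h later. CD40 levels were measured by ELISA and fitted bidirectionally against DMSO as negative control and baseline.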

[6] = read-out: E-selectin (Homo sapiens) (UniProt P16581); assay: BSK_LPS_Eselectin: BioMAP Diversity Plus: LPS Assay for Eselectin Biomarker Activity (AID 2283077); settings: primary human HUVEC with PBMC; actives raise or lower the signal
In short: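 Human umbilical vein endothelial cells co-cultured with peripheral blood mononuclear cells under LPS stimulation; E-selectin measured by ELISA 24 h after chemical dosing. Activity fitted bidirectionally against DMSO as negative control and baseline.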

[7] = read-out: Interleukin-8 (IL8), CXCL8 (gene 3576); assay: BSK_LPS_IL8: BioMAP Diversity Plus: LPS Assay for Interleukin-8 (IL8) Biomarker Activity (AID 2283078); settings: primary human HUVEC with PBMC; actives raise or lower the signal
In short: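 Human umbilical vein endothelial cells co-cultured with PBMC were stimulated with LPS; IL-8 levels were measured by ELISA 24 h after chemical dosing. Activity was fitted bidirectionally against DMSO as negative control and baseline.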

[8] = BSK_LPS_SRB: Viability Assessment in the BioMAP Diversity Plus: LPS Assay (AID 2283079); settings: primary human HUVEC with PBMC;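 also: total protein by sulforhodamine B absorbance as a cytotoxicity measure; measured one day after compound addition; fitted in both directions against DMSO so loss or gain of signal counts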
In short: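 Human umbilical vein endothelial cells co-cultured with PBMC (LPS system) were dosed for 24 h. Total protein was stained with 0.1% sulforhodamine B after 10% TCA fixation, read at 560 nm, and fitted bidirectionally against DMSO baseline.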

[9] = read-out: Interleukin-1 alpha (IL1a), IL1A (gene 3552); assay: BSK_LPS_IL1a: BioMAP Diversity Plus: LPS Assay for Interleukin-1 alpha (IL1a) Biomarker Activity (AID 2283080); settings: primary human HUVEC with PBMC; actives raise or lower the signal
In short: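 Human umbilical vein endothelial cells co-cultured with peripheral blood mononuclear cells were LPS-stimulated and exposed to test chemicals for 24 h. IL-1 alpha was quantified by ELISA, with bidirectional curve fitting against DMSO as the negative control and baseline.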

[10] = read-out: Monocyte Chemoattractant Protein-1 (MCP1), CCL2 (gene 6347); assay: BSK_LPS_MCP1: BioMAP Diversity Plus: LPS Assay for Monocyte Chemoattractant Protein-1 (MCP1) Biomarker Activity (AID 2283081); settings: primary human HUVEC with PBMC; actives raise or lower the signal;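 as to AC50: secreted MCP-1 protein quantified by ELISA in culture supernatant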
In short: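 HUVEC plus PBMC co-culture (human primary cells, LPS system) exposed to test chemical for 24 h; MCP-1 measured by ELISA. Bidirectional curve fitting against DMSO baseline; parallel SRB total-protein staining flags overt cytotoxicity.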

[11] = BSK_LPS_PGE2: BioMAP Diversity Plus: LPS Assay for Prostaglandin E2 (PGE2) Biomarker Activity (AID 2283082); settings: primary human HUVEC with PBMC; actives raise or lower the signal;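 as to AC50: secreted prostaglandin E2 measured by ELISA in LPS-stimulated co-culture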
In short: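 Endpoint derived from bidirectional curve fitting versus DMSO of ELISA-measured PGE2 in LPS-stimulated human primary vascular co-culture (HUVEC with PBMC) harvested at 24 h.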

[12] = read-out: Macrophage colony-stimulating factor (MCSF), CSF1 (gene 1435); assay: BSK_LPS_MCSF: BioMAP Diversity Plus: LPS Assay for Macrophage colony-stimulating factor (MCSF) Biomarker Activity (AID 2283083); settings: primary human HUVEC with PBMC; actives raise or lower the signal
In short: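 Human umbilical vein endothelial cells co-cultured with peripheral blood mononuclear cells were exposed to compound for 24 h. M-CSF levels were measured by ELISA, and bidirectional curve fitting used DMSO as the negative control and baseline.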

[13] = read-out: Tumor necrosis factor (Homo sapiens) (UniProt P01375); assay: BSK_LPS_TNFa: BioMAP Diversity Plus: LPS Assay for Tumour Necrosis Factor alpha (TNFa) Biomarker Activity (AID 2283085); settings: primary human HUVEC with PBMC; actives raise or lower the signal
In short: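 Primary human vascular co-culture of HUVEC and PBMC; TNFa ELISA 24 h after treatment, analysed as increase or decrease relative to DMSO control.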

[14] = read-out: Vascular cell adhesion molecule 1 (VCAM1), VCAM1 (gene 7412); assay: BSK_LPS_VCAM1: BioMAP Diversity Plus: LPS Assay for Vascular cell adhesion molecule 1 (VCAM1) Biomarker Activity (AID 2283086); settings: primary human HUVEC with PBMC; actives raise or lower the signal
In short: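 Primary human vascular co-culture (umbilical vein endothelium plus PBMC) stimulated with LPS received chemical; 24 h later VCAM-1 was read by ELISA. Overt cytotoxicity was assessed by sulforhodamine B staining of parallel cultures at the same time point.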

[15] = read-out: CD38, CD38 (gene 952); assay: BSK_SAg_CD38: BioMAP Diversity Plus: SAg Assay for CD38 Biomarker Activity (AID 2283087); settings: primary human HUVEC with PBMC; actives raise or lower the signal
In short: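 Fluorescence ELISA of cell-surface CD38 served as the read-out, with either increase or decrease fitted against DMSO controls. Cells were a human umbilical vein endothelium plus PBMC co-culture under SEB/TSST-1 stimulation, measured 24 h after dosing.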

[16] = read-out: CD40, CD40 (gene 958); assay: BSK_SAg_CD40: BioMAP Diversity Plus: SAg Assay for CD40 Biomarker Activity (AID 2283088); settings: primary human HUVEC with PBMC; actives raise or lower the signal
In short: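 Human umbilical vein endothelial cells co-cultured with PBMC; CD40 levels measured by ELISA with fluorescence read-out 24 h after chemical dosing. Gain or loss of signal fitted bidirectionally against DMSO baseline.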

[17] = read-out: CD69, CD69 (gene 969); assay: BSK_SAg_CD69: BioMAP Diversity Plus: SAg Assay for CD69 Biomarker Activity (AID 2283089); settings: primary human HUVEC with PBMC; actives raise or lower the signal;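 as to AC50: cell surface CD69 protein quantified by ELISA with fluorescence detection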
In short: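 HUVEC co-cultured with PBMC were dosed with chemical, and CD69 was measured by ELISA with fluorescence read-out 24 h later. Bidirectional curve fitting used DMSO as negative control and activity baseline.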

[18] = read-out: Monocyte Chemoattractant Protein-1 (MCP1), CCL2 (gene 6347); assay: BSK_SAg_MCP1: BioMAP Diversity Plus: SAg Assay for Monocyte Chemoattractant Protein-1 (MCP1) Biomarker Activity (AID 2283090); settings: primary human HUVEC with PBMC; actives raise or lower the signal
In short: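 MCP-1 levels in the endothelial–PBMC SAg co-culture were quantified by ELISA at 24 h post-dosing; both increases and decreases versus DMSO scored. Cytotoxicity monitored by SRB total protein in parallel cultures.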

[19] = read-out: urokinase plasminogen activator (uPA), PLAU (gene 5328); assay: BSK_KF3CT_uPA: BioMAP Diversity Plus: KF3CT Assay for urokinase plasminogen activator (uPA) Biomarker Activity (AID 2283075); settings: primary human keratinocytes with fibroblasts; actives raise or lower the signal
In short: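 Primary human keratinocyte/foreskin fibroblast co-culture exposed to chemical; uPA measured by ELISA at 24 h. Bidirectional fit versus DMSO, with parallel SRB total-protein staining for cytotoxicity.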

[20] = read-out: Tissue Factor, F3 (gene 2152); assay: BSK_LPS_TissueFactor: BioMAP Diversity Plus: LPS Assay for Tissue Factor Biomarker Activity (AID 2283084); settings: primary human HUVEC with PBMC; actives raise or lower the signal
In short: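 Human umbilical vein endothelial cells co-cultured with peripheral blood mononuclear cells were dosed and stimulated with LPS. Cell-surface CD142 was quantified by ELISA at 24 h. Activity was fitted bidirectionally against DMSO baseline.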

Measured: AC50

Chain of Tumor necrosis factor (Homo sapiens) (P01375 whole entry, looked up): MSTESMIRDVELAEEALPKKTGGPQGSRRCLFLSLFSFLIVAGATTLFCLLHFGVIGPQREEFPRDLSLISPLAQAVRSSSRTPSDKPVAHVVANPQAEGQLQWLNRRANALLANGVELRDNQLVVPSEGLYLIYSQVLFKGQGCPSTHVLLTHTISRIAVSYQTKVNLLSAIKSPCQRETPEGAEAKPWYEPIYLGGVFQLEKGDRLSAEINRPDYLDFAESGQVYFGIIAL
Chain of E-selectin (Homo sapiens) (P16581 whole entry, looked up): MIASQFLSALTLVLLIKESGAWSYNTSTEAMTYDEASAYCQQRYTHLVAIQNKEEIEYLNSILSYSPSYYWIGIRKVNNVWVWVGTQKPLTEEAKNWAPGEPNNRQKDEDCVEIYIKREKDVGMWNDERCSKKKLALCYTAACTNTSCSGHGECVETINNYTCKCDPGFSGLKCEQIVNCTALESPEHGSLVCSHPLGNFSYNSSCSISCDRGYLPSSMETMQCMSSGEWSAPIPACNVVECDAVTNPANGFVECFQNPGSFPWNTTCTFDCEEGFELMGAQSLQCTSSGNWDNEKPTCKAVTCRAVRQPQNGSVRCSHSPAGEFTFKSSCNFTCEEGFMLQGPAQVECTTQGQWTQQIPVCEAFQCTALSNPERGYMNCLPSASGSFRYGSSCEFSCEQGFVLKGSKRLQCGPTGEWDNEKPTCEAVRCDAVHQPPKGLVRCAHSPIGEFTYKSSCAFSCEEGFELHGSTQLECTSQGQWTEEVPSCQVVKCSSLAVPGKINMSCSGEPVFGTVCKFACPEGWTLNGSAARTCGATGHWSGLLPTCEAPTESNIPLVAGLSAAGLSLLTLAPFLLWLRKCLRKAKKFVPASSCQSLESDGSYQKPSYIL

O=c1[nH]sc2ccccc12
active: [1] 32.2 µM | [2] 30.7 µM | [3] 30.4 µM | [4] 31.2 µM | [5] 7.06 µM | [6] 25.9 µM | [7] 22.1 µM | [8] 25.7 µM | [9] 8.77 µM | [10] 17.6 µM | [11] 3.94 µM | [12] 12 µM | [13] 9.18 µM | [14] 9.14 µM | [15] 8.45 µM | [16] 7.92 µM | [17] 13.1 µM | [18] 15.3 µM

O=C1CCC(C2CCCCC2)CC1
active: [3] 29.6 µM | [4] 31.8 µM
inactive: all other assays above

Oc1ccc2ccccc2c1
active: [5] 22.1 µM | [6] 16.1 µM | [11] 13.2 µM
not listed: [19] | [20]
inactive: all other assays above

CC[C@H](NC(=O)c1cc(F)ccc1NS(=O)(=O)c1cccc2cccnc12)c1ccccc1
active: [11] 8.72 µM | [16] 6.29 µM | [17] 10.5 µM
not listed: [18] | [20]
inactive: all other assays above

CC(C)(O)c1ccc(CNC(=O)c2cccnc2Oc2ccc3nonc3c2)cc1
active: [13] 1.49 µM
not listed: [18] | [20]
inactive: all other assays above

CCCCCCCC[Si](OCC)(OCC)OCC
active: [4] 27.6 µM | [14] 30.1 µM | [15] 20 µM | [17] 25.4 µM
not listed: [9] | [19] | [20]
inactive: all other assays above
